The results in this text go back to PubChem BioAssay AID771 (SRMLSC, 2007).

Each structure is given as a SMILES string. The campaign covered roughly 3,300 compounds. About 55 (2%) were called active.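 How the source made its calls: active means growth inhibition above 90%, meaning viable cell count by imaging cut by more than 90% versus vehicle controls; inactive means growth inhibition below 90%.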 What follows is part of a selection rich in actives, with near analogues and random picks from the rest.

A short description of this experiment: HT29 colon tumor cell growth inhibition, primary screen, imaging, high content imaging, 48 h, CellTiter-Glo (AID 771).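 On condensed nuclei: condensed means Hoechst nuclear area under control median minus 1.5 SD.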 The conditions noted are these: HCS imaging cell count, at 10 µM, stronger effect = higher value; for condensed nuclei: measured here: percent cells with condensed nuclei. For orientation: ATP-based viability assays read luminescence as a measure of living cells.

The mark [1] stands for this setting: measured here: ATP CellTiter-Glo viability inhibition.

For the compound `CCOC(=O)Oc1ccc2c(c1)C(C)=CC(C)(C)N2C(=O)OCC`, the growth inhibition was 44.5% (inactive) and the condensed nuclei was 1.63%. The growth inhibition under setting [1] is 33.4%.
As for `Cc1cccc(OCC(=O)N2CCC(N3CCOCC3)CC2)c1`, the growth inhibition was -31.7% (inactive) and the condensed nuclei amounted to 0.89%. Besides, the growth inhibition under setting [1] was determined as -31.1%.
On to `N#CC12CCCCC1CC1CCCCC1(C#N)N2Cc1cccnc1` (stereo not given), for which the growth inhibition was 20.9% (inactive) and the condensed nuclei worked out at 2.55%. The growth inhibition under setting [1] turned out to be -2.93%.
On to `COc1ccc(OCC(=O)N2CCN(C(=O)c3cccc4ccccc34)CC2)cc1`, for which the growth inhibition was -1.2% (inactive) and the condensed nuclei was 2%. The growth inhibition under setting [1] stood at -3.25%.
`Nc1ccc(Cl)cc1/C(=N/O)c1ccccc1`: the growth inhibition is 33.8% (inactive) and the condensed nuclei is 3.59%. Under setting [1], the growth inhibition was -14.5%.
Consider `CCOC(=O)C1=C(C)N=C2SC(C)C(=O)N2C1c1ccc(OC(C)=O)c(OC)c1` (stereo not given), for which the growth inhibition is 42.7% (inactive) and the condensed nuclei turned out to be 1.51%. Further, under setting [1], the growth inhibition was 12.7%.
Regarding `COc1cccc(-c2nc(N3CCN(Cc4ccccc4)CC3)c3ccccc3n2)c1O`, the growth inhibition was -8.14% (inactive) and the condensed nuclei is 2.41%. The growth inhibition under setting [1] amounted to 0.87%.
With `Cc1ccc2[nH]c3c(N4CCOCC4)ncnc3c2c1`, the growth inhibition was 42.1% (inactive) and the condensed nuclei turned out to be 0.48%. Besides, the growth inhibition under setting [1] worked out at 15.8%.
For `Cc1nc(=O)c(-c2ccccc2)c(C)n1-c1ccc(S(N)(=O)=O)cc1` the same measures were -25.6% (inactive), 2.99% and -8.56%.
On to `Cc1[nH]c2ccc(F)cc2c(=O)c1SC(F)(F)C(F)C(F)(F)F` (stereo not given), for which the growth inhibition was 31.7% (inactive) and the condensed nuclei turned out to be 3.08%. For the same compound, under setting [1], the growth inhibition is -13.7%.
`CCOC(=O)NC(Nc1sc2c(c1C(=O)OC)CCN(C)C2)(C(F)(F)F)C(F)(F)F`: the growth inhibition was -25.9% (inactive) and the condensed nuclei is 2.15%. In addition, the growth inhibition under setting [1] turned out to be 15.4%.
As for `COC(=O)CN(c1nc(C)c(Br)c(OC)n1)S(=O)(=O)c1ccc(C)cc1`, the growth inhibition was 28.7% (inactive) and the condensed nuclei was 1.9%. For the same compound, under setting [1], the growth inhibition was 6.19%.
For `COc1ccc(C(=O)NCCCCCC(=O)O)cc1OC`, the growth inhibition was 5.72% (inactive) and the condensed nuclei was 1.69%. For the same compound, the growth inhibition under setting [1] came out at 3.37%.
Take `CC1CN(C2CCN(C(=O)c3ccccc3Cl)CC2)CC(C)O1` (stereo not given): the growth inhibition was -18.6% (inactive) and the condensed nuclei stood at 4.01%. Also, the growth inhibition under setting [1] is -39.5%.
Turning to `CC1(C)Cc2c(c(-c3ccccc3)[nH]c(=O)c2C#N)CS1`, the growth inhibition was 40.9% (inactive) and the condensed nuclei came out at 3.57%. In addition, the growth inhibition under setting [1] was found to be 27.6%.
Regarding `COC(=O)C1CCN(c2nc3ccccc3nc2C(C#N)C(=O)NCCc2ccccc2)CC1` (stereo not given), the growth inhibition is 30% (inactive) and the condensed nuclei was 3.61%. For the same compound, the growth inhibition under setting [1] was 5.48%.
For `CCC1CC2(C)NC(=O)c3c(sc4c3CC(C)(C)OC4)N2C1=O` (stereo not given) the same measures were -1.91% (inactive), 0.79% and -5.72%.
With `Cn1cccc1/C=N/n1cnnc1`, the growth inhibition was 13.3% (inactive) and the condensed nuclei worked out at 11%. Further, under setting [1], the growth inhibition stood at 0.83%.
On to `COC(=O)c1[nH]c2cc(OC)ccc2c1NC(=O)CN1CCN(c2cccc(C)c2)C(C)C1` (stereo not given), for which the growth inhibition was 92.4% (active) and the condensed nuclei is 8.77%. Moreover, the growth inhibition under setting [1] came out at 75.4%.
For `CC(C)Cc1[nH]c(=O)c(C#N)c2c1COC(C)(C)C2`, the growth inhibition is -9.54% (inactive) and the condensed nuclei is 1.96%. For the same compound, the growth inhibition under setting [1] stood at 6.82%.
Turning to `c1ccc2c(c1)[nH]c1c(N3CCSCC3)ncnc12`, the growth inhibition was 57.5% (inactive) and the condensed nuclei is 0.5%. Moreover, the growth inhibition under setting [1] is 9.84%.
In the same order, the values of `CCCc1cc(NCCCCO)n2c(nc3ccccc32)c1C#N` are 41.5% (inactive), 2.71% and 6.57%.
On to `C=CC(O)Cc1c(C)n[nH]c1C` (stereo not given), for which the growth inhibition was -31.7% (inactive) and the condensed nuclei turned out to be 2.84%. The growth inhibition under setting [1] is 7.27%.
As for `CCOC(=O)c1[nH]c2cc(OC)c(OC)cc2c1NC(=O)C(C)N1CCN(Cc2ccccc2)CC1` (stereo not given), the growth inhibition is 3.83% (inactive) and the condensed nuclei amounted to 3.08%. The growth inhibition under setting [1] came out at -7.15%.
As to `N#CC1=C(SCC(=O)c2ccc(Cl)cc2)NC2=C(C(=O)CCC2)C1c1ccco1` (stereo not given), the growth inhibition is 92.8% (active) and the condensed nuclei amounted to 7.89%. The growth inhibition under setting [1] was determined as 78.2%.
Regarding `CCCCOc1ccc(C)cc1CN(CCO)CCO`, the growth inhibition is -4.82% (inactive) and the condensed nuclei worked out at 1.37%. The growth inhibition under setting [1] was 1.6%.
For `CC(=N\O)/C(CN(C)C)=N/O` the same measures were 19.1% (inactive), 2.85% and 5.48%.
On to `COC(=O)c1ccc(Nc2cc(C)nc(-c3ccccc3O)n2)cc1`, for which the growth inhibition was 12.1% (inactive) and the condensed nuclei was found to be 10.7%. The growth inhibition under setting [1] amounted to 23%.
In the same order, the values of `CCOC(=O)C1=C(C)NC(SCC(=O)Nc2nc(C)cs2)=C(C#N)C1c1cccs1` (stereo not given) are 95.4% (active), 11.1% and 77.6%.
For the compound `COCCNC(=O)c1c(N)n(CCC2=CCCCC2)c2nc3ccccc3nc12`, the growth inhibition was 39.4% (inactive) and the condensed nuclei worked out at 2.68%. In addition, under setting [1], the growth inhibition came out at 20.4%.
For `CC1CN(C2CCN(C(=O)c3ccccc3)CC2)CC(C)O1` (stereo not given) the same measures were 92.5% (active), 3.65% and -44.3%.
In the same order, the values of `CCOC(=O)CSC1=C(C#N)C(c2ccc3c(c2)OCO3)CC(=O)N1` (stereo not given) are 90.1% (active), 12.2% and 66.1%.
As to `COC(=O)c1[nH]c(C)c(/C(O)=C2\C(=O)C(=O)N(CCN3CCOCC3)C2c2ccccc2OC)c1C` (stereo not given), the growth inhibition is 15.6% (inactive) and the condensed nuclei stood at 1.6%. Moreover, the growth inhibition under setting [1] was 7.04%.
In the case of `c1ccc2c(c1)[nH]c1c(N3CCN(C4CCCCC4)CC3)ncnc12`, the growth inhibition is 58.7% (inactive) and the condensed nuclei amounted to 3.08%. In addition, under setting [1], the growth inhibition was 2.53%.
`N#CC1(c2ccccc2)CCC(=NO)CC1` (stereo not given): the growth inhibition was -54.8% (inactive) and the condensed nuclei was 1.75%. Besides, under setting [1], the growth inhibition was -7.61%.
